About 83,000 compounds went through this panel and 20% of them were active in at least one assay; those are over-represented in the sample as a whole.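 How to read the values: 0–100, growth inhibition (40 = 60% inhibited); 0, no net growth; -100 to 0, cell death (-40 = 40% of starting cells died; -100 = all dead).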 Unmarked numbers belong to inactive results. Calls of active or inactive are those of the source. How the source made its calls: active means growth percent below 10; inactive means the rest.

Assay in all cases: NCI-60 one-dose screen, 48 h (100 = growth as untreated, 0 = no growth, -100 = all killed)
One assay concerns BT-549 breast. The following applies: 10 µM unless noted.
For the next assay, the system named is MDA-MB-435 melanoma. As to conditions: 10 µM unless noted.
The subject of the next assay is SW-620 colon. The following applies: 10 µM unless noted.
Another assay concerns MCF7 breast. The following applies: 10 µM.
The next assay concerns HCT-116 colon. The following applies: 10 µM unless noted.
The next assay concerns HCC-2998 colon. The following applies: 10 µM unless noted.
The test system of a further assay is KM12 colon. The following applies: 10 µM unless noted.

As for `COc1ccc(Br)c(/C=C2\SC(=Nc3ccc(O)cc3)NC2=O)c1`, the growth in the assay with BT-549 breast was 83.5%; in the assay with MDA-MB-435 melanoma, 87.2%; in the assay with SW-620 colon it was 104%; in the assay with MCF7 breast, 70.4%; in the assay with HCT-116 colon it was 98.7%; in the assay with HCC-2998 colon, 109%. In the assay with KM12 colon, the growth is 84.2%.
Turning to `CCCCCCc1cc2cc(-c3csc(/C=C/c4ccccc4)n3)c(=O)oc2cc1O`, the growth in the assay on BT-549 breast was 41.4%; in the assay with MDA-MB-435 melanoma, -72.2% (active); with SW-620 colon, 1.96% (active); in the assay on MCF7 breast, 8.1% (active); with HCT-116 colon it was 12%; in the assay with HCC-2998 colon, -25.1% (active). The growth in the assay with KM12 colon was 15.8%.
As for `CCN1C(=O)N(CC)C2Nn3c(s/c(=C4\C(=O)N(C(C)C)c5ccccc54)c3=O)=NC21` (stereo not given), the growth in the assay with BT-549 breast was 27.7%; in the assay on MDA-MB-435 melanoma, 1.02% (active); in the assay on SW-620 colon, 32.4%; with MCF7 breast, 9% (active); in the assay with HCT-116 colon it was 6.5% (active); in the assay on HCC-2998 colon, 34.6%. For the same compound, in the assay on KM12 colon, the growth is 28.5%.
`CN1C(=O)N(C)C2C1NN=c1s/c(=C\c3ccc([N+](=O)[O-])cc3)c(=O)n12` (stereo not given): the growth in the assay with BT-549 breast was 60.5%; in the assay on MDA-MB-435 melanoma it was 6.25% (active); in the assay on SW-620 colon it was 37.8%; in the assay with MCF7 breast, 26%; in the assay on HCT-116 colon, 37.6%; with HCC-2998 colon it was 84.9%. Moreover, the growth in the assay with KM12 colon is 35.5%.
Turning to `O=C(O)CCCN1C(=O)C2C3CCC(C3)C2C1=O` (stereo not given), the growth in the assay with BT-549 breast was 107%; in the assay on MDA-MB-435 melanoma, 99.7%; in the assay on SW-620 colon, 112%; in the assay on MCF7 breast, 109%; in the assay with HCT-116 colon, 108%; with HCC-2998 colon it was 106%. The growth with KM12 colon was 103%.
For the compound `COC(=O)c1cc2c(n1Cc1ccccc1)-c1oncc1CCC2`, the growth was 79.6% with BT-549 breast; -13% (active) in the assay with MDA-MB-435 melanoma; 34.7% with SW-620 colon; 40.8% in the assay with MCF7 breast; 57.4% with HCT-116 colon; 76.2% in the assay on HCC-2998 colon. In addition, in the assay with KM12 colon, the growth was 63%.
Take `NC1(N2SC(S)=C3CCCC=C32)CCCCC1`: the growth in the assay with BT-549 breast was 118%; with MDA-MB-435 melanoma, 107%; with SW-620 colon, 99.3%; in the assay on MCF7 breast, 95.4%; in the assay on HCT-116 colon it was 98.4%; with HCC-2998 colon it was 101%. In addition, the growth in the assay on KM12 colon is 102%.
With `O=C(NC1CCCCC1)C(c1cccs1)N(CCc1ccccc1)C(=O)c1ccco1` (stereo not given), the growth was 103% in the assay on BT-549 breast; 104% with MDA-MB-435 melanoma; 96.1% with SW-620 colon; 88.3% with MCF7 breast; 82.9% in the assay with HCT-116 colon; 105% in the assay on HCC-2998 colon. For the same compound, the growth in the assay on KM12 colon was 98%.
Turning to `Oc1c(C(Nc2ccccn2)c2cccc(Oc3ccccc3)c2)ccc2cccnc12` (stereo not given), the growth is -74.5% (active) with BT-549 breast; -90.1% (active) in the assay with MDA-MB-435 melanoma; -88% (active) in the assay with SW-620 colon; -83% (active) in the assay with MCF7 breast; -85.3% (active) in the assay with HCT-116 colon; -84.5% (active) with HCC-2998 colon. In addition, the growth with KM12 colon was -89.9% (active).
`O=C(Nc1ccc(-c2nc3ccc(NC(=O)c4ccc(Cl)cc4)cc3[nH]2)cc1)c1ccc(Cl)cc1`: the growth in the assay with BT-549 breast was -5.61% (active); in the assay on MDA-MB-435 melanoma it was -32.7% (active); in the assay with SW-620 colon, 18.4%; in the assay on MCF7 breast it was 14.4%; in the assay with HCT-116 colon it was 0.708% (active); in the assay on HCC-2998 colon it was -23% (active). The growth with KM12 colon is 39.7%.
For `CCN1C(=O)N(c2ccccc2)C2NN=c3s/c(=C4\C(=O)N(C(C)C)c5ccccc54)c(=O)n3C21` (stereo not given), the growth in the assay with BT-549 breast is 12.7%; in the assay with MDA-MB-435 melanoma it was -21.2% (active); with SW-620 colon, 35.2%; in the assay with MCF7 breast it was 20.6%; in the assay on HCT-116 colon, 4.19% (active); with HCC-2998 colon, 33.4%. Also, the growth with KM12 colon is 14.5%.
With `O=C(N=Nc1c(O)[nH]c2ccccc12)c1oc2ccccc2c1CN1CCN(c2ccccc2)CC1`, the growth is 11.4% in the assay on BT-549 breast; 26.3% in the assay with MDA-MB-435 melanoma; 0.43% (active) with SW-620 colon; -22.7% (active) in the assay with MCF7 breast; -53.1% (active) in the assay on HCT-116 colon; 33.6% with HCC-2998 colon. Besides, the growth in the assay with KM12 colon was 23.1%.
`CCc1ccc(CNCC(O)c2ccccc2)cc1` (stereo not given): the growth in the assay with BT-549 breast is 90.1%; in the assay on MDA-MB-435 melanoma, 69.9%; with SW-620 colon, 89.6%; with MCF7 breast it was 29.8%; with HCT-116 colon, 47.8%; in the assay with HCC-2998 colon, 38.5%. The growth in the assay with KM12 colon was 72.5%.
As for `COc1ccc(Nc2nc(N/N=C/c3ccc(O)cc3)nc(Nc3ccc([N+](=O)[O-])cc3)n2)cc1`, the growth is 114% in the assay with BT-549 breast; 116% in the assay on MDA-MB-435 melanoma; 112% in the assay on SW-620 colon; 97.4% with MCF7 breast; 105% in the assay on HCT-116 colon; 102% in the assay on HCC-2998 colon. Further, the growth with KM12 colon was 121%.
For `Cc1cccc(NC(=O)c2sc3nc4c(cc3c2N)CCCC4)c1C`, the growth is 37.5% in the assay on BT-549 breast; -40.6% (active) in the assay on MDA-MB-435 melanoma; 23.7% in the assay on SW-620 colon; 17.1% in the assay on MCF7 breast; 14.8% in the assay with HCT-116 colon; 22.8% in the assay on HCC-2998 colon. The growth in the assay on KM12 colon is 8.85% (active).
As to `COC(=O)/C(=C\c1c(-c2ccccc2)[nH]c2ccccc12)S(C)(=O)=O`, the growth in the assay with BT-549 breast was 45.7%; with MDA-MB-435 melanoma, 4.05% (active); in the assay with SW-620 colon, 20.4%; in the assay with MCF7 breast it was 15.6%; with HCT-116 colon it was 17.4%; in the assay on HCC-2998 colon, 44.7%. In the assay with KM12 colon, the growth was 4.53% (active).
`CCN1C(=O)N(CC)C2C1NN=c1s/c(=C3\C(=O)N(CC(C)(C)C)c4ccccc43)c(=O)n12` (stereo not given): the growth in the assay with BT-549 breast was 21.7%; in the assay on MDA-MB-435 melanoma it was -21.3% (active); in the assay with SW-620 colon, 42.8%; with MCF7 breast, 20.2%; in the assay on HCT-116 colon, 7.62% (active); with HCC-2998 colon, 26.7%. Further, the growth with KM12 colon is 17.6%.
For `CN=c1ccc2nc3ccc(N)cc3sc-2c1`, the growth is 52.4% in the assay on BT-549 breast; -62.6% (active) in the assay on MDA-MB-435 melanoma; 10.8% with SW-620 colon; -12.7% (active) with MCF7 breast; 6.01% (active) with HCT-116 colon; 49.8% with HCC-2998 colon. The growth in the assay on KM12 colon was 27.9%.
`COc1ccc(-c2nsc3c2NC(=O)CC3c2ccsc2)cc1` (stereo not given): the growth in the assay on BT-549 breast was 12.1%; with MDA-MB-435 melanoma, -44% (active); in the assay on SW-620 colon, 28.3%; with MCF7 breast, 16.7%; in the assay with HCT-116 colon, 10.8%; with HCC-2998 colon it was 31.1%. Further, the growth in the assay on KM12 colon is 8.01% (active).
In the case of `COC(=O)c1ccc(NC(=O)CSc2nc3ccccc3c(=O)n2-c2ccccc2)cc1`, the growth in the assay on BT-549 breast is 94.4%; in the assay on MDA-MB-435 melanoma, 104%; in the assay on SW-620 colon, 105%; in the assay with MCF7 breast it was 106%; in the assay with HCT-116 colon it was 97.7%; in the assay with HCC-2998 colon it was 98.8%. For the same compound, the growth in the assay on KM12 colon was 99.8%.
On to `O=C1/C(=C/c2cccc(O)c2)COc2ccc(O)cc21`, for which the growth was 98.1% in the assay on BT-549 breast; 60.3% in the assay on MDA-MB-435 melanoma; 9.65% (active) in the assay on SW-620 colon; 14% with MCF7 breast; 10.1% in the assay on HCT-116 colon; 103% with HCC-2998 colon. For the same compound, the growth with KM12 colon was 20.9%.
As to `O=c1c2cc(F)ccc2sc2c(Nc3ccncc3)nc3ccccc3c12`, the growth with BT-549 breast was 81.5%; in the assay on MDA-MB-435 melanoma it was -62.1% (active); in the assay on SW-620 colon, -74.6% (active); in the assay with MCF7 breast, -77.9% (active); in the assay on HCT-116 colon, -48.9% (active); with HCC-2998 colon, 75.9%. Also, the growth with KM12 colon is 1.24% (active).
Consider `COc1cc(C(C)n2cc(-c3ccccc3)nn2)ccc1OC1CCCCC1` (stereo not given), for which the growth in the assay with BT-549 breast is 69.3%; in the assay on MDA-MB-435 melanoma it was 68.1%; with SW-620 colon, 75.5%; with MCF7 breast, 49.8%; in the assay with HCT-116 colon it was 42.5%; in the assay on HCC-2998 colon, 81.4%. For the same compound, the growth in the assay with KM12 colon was 77.9%.
On to `N#C/C(=C1\SC(=O)CN1c1ccccc1)c1nc2ccccc2s1`, for which the growth in the assay on BT-549 breast was 103%; in the assay with MDA-MB-435 melanoma, 102%; in the assay on SW-620 colon, 93.5%; in the assay on MCF7 breast, 73.8%; in the assay on HCT-116 colon, 89%; in the assay with HCC-2998 colon it was 97.3%. In the assay on KM12 colon, the growth is 98.4%.
In the case of `Nc1nc(-c2cnccn2)nn1-c1nc2ccccc2s1`, the growth with BT-549 breast is 104%; with MDA-MB-435 melanoma it was 103%; in the assay with SW-620 colon it was 105%; with MCF7 breast it was 83.8%; in the assay with HCT-116 colon, 93%; in the assay with HCC-2998 colon it was 101%. In addition, in the assay on KM12 colon, the growth was 101%.
